# Results taken from article PMC7862700, “An all-to-all approach to the identification of sequence-specific readers for epigenetic DNA modifications on cytosine”.
# What was measured:
# Test in all cases: DAPPL (digital affinity profiling via proximity ligation, sequencing); 10 mM Tris-HCl pH 7.5, 50 mM NaCl, 1 mM DTT, 4% glycerol, room temperature, 30 min; GST-TFs on glutathione beads, 16-mer random dsDNA library, 0.1% formaldehyde crosslink after washing; high values mean tight binding
# Conditions in all cases: protein: recombinant; tags: N-terminal GST; dsDNA, one strand shown
# ETV1 = ETV1 (Homo sapiens, UniProt P50549 1-477)
# ETV1, sequence (P50549 whole entry, the tested form may be a part): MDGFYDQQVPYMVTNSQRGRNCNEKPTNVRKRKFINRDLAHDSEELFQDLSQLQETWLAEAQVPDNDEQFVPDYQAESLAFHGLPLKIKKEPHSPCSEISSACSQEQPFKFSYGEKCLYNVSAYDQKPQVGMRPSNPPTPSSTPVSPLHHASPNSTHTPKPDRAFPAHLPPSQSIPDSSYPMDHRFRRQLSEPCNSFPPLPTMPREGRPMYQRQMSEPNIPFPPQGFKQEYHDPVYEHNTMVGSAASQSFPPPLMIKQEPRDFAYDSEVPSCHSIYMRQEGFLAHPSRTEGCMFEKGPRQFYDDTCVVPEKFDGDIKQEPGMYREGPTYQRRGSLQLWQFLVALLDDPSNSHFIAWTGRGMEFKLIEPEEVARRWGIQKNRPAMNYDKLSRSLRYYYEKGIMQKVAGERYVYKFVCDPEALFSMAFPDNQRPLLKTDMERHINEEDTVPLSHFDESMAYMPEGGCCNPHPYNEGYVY
# How it was run: (§1)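 Each value of binding signal is a hexamer's read frequency for a factor divided by the same hexamer's frequency in the tag-only sample. Barcoded, bead-captured GST fusions of human transcription factors made in yeast were pooled with that sample and incubated with 200 nmole of a random double-stranded 16-mer DNA library in Tris/NaCl/DTT/glycerol buffer at room temperature for 30 min. Washing, 0.1% formaldehyde crosslinking, proximity ligation, PCR and Illumina NextSeq500 sequencing followed.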
# ERF = target: T1, ERF (Homo sapiens, UniProt P50548 1-548)
# T1 sequence: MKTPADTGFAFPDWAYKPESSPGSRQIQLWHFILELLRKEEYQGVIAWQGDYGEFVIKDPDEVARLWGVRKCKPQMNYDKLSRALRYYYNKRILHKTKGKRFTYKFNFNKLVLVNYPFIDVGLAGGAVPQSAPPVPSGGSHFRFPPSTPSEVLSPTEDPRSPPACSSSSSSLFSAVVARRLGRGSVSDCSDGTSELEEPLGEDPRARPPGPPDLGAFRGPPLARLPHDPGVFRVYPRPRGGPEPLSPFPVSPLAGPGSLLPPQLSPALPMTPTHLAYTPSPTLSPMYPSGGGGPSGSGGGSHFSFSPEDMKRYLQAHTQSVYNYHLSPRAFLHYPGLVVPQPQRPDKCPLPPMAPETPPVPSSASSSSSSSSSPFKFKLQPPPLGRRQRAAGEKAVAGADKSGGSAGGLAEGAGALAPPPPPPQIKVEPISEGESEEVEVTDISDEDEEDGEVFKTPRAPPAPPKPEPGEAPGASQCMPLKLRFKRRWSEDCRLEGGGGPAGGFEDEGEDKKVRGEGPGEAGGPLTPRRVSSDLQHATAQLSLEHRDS
# How it was run: as §1
# ETV3L = target: T2, ETV3L (Homo sapiens, UniProt Q6ZN32 1-361)
# T2 sequence: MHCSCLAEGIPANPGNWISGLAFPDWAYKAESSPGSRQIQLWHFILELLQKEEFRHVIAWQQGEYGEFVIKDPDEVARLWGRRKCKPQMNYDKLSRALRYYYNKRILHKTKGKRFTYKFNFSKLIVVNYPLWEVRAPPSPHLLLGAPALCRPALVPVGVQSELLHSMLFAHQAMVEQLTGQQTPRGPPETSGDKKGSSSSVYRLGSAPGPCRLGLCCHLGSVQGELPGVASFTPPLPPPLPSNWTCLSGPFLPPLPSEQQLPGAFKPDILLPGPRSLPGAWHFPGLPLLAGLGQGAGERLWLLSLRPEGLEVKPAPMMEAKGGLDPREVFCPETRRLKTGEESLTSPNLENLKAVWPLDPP
# How it was run: as §1
# ETS2 = target: T3, ETS2 (Homo sapiens, UniProt P15036 1-469)
# T3 sequence: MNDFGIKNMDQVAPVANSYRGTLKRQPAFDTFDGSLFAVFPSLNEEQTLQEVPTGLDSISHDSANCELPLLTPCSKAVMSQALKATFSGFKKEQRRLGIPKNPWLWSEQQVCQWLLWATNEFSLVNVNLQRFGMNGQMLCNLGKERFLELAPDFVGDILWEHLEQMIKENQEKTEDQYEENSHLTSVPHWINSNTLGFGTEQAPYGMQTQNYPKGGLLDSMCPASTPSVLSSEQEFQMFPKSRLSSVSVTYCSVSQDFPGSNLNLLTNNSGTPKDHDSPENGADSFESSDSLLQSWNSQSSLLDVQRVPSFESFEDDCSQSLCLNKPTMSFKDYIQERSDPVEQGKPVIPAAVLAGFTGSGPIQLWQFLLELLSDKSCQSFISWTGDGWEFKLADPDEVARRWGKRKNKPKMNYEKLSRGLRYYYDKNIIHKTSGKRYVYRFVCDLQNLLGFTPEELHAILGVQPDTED
# How it was run: as §1
# SPDEF = target: T4, SPDEF (Homo sapiens, UniProt O95238 1-335)
# T4 sequence: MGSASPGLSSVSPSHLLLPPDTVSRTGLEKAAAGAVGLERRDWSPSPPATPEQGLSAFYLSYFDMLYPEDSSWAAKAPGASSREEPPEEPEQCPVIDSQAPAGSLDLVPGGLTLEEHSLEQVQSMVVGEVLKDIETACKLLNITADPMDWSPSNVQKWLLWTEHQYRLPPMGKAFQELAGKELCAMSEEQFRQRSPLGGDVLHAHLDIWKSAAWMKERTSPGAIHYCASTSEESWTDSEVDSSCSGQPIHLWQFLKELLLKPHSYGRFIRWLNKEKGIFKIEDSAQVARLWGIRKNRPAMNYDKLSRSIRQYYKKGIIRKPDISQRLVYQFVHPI
# How it was run: as §1
# ETV7 = target: T5, ETV7 (Homo sapiens, UniProt Q9Y603 1-341)
# T5 sequence: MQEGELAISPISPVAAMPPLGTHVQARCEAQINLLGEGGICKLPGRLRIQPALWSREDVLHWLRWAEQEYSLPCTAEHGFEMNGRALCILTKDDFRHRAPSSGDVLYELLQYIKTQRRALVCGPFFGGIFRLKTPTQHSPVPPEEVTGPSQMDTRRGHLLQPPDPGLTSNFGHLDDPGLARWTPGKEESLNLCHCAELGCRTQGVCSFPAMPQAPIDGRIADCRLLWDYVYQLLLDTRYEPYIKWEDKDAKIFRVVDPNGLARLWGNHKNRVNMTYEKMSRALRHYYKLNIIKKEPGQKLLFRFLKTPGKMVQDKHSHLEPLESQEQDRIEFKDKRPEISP
# How it was run: as §1
# ELF5 = target: T6, ELF5 (Homo sapiens, UniProt Q9UKW6-2 1-255)
# T6 sequence: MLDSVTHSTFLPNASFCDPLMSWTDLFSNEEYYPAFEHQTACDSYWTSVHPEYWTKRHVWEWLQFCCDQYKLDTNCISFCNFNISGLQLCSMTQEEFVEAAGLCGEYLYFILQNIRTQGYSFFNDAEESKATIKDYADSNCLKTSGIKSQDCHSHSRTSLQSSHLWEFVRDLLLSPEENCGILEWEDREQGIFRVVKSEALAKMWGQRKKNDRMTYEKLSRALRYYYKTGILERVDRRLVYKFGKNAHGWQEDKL
# How it was run: as §1
# ETV3 = target: T7, ETV3 (Homo sapiens, UniProt P41162-2 1-143)
# T7 sequence: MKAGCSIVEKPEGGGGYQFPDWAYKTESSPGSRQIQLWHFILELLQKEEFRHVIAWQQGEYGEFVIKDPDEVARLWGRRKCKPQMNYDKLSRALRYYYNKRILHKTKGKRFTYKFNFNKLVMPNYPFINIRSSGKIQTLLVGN
# How it was run: as §1
# ETV6 = ETV6 (Homo sapiens, UniProt P41212 1-452)
# ETV6, sequence (P41212 whole entry): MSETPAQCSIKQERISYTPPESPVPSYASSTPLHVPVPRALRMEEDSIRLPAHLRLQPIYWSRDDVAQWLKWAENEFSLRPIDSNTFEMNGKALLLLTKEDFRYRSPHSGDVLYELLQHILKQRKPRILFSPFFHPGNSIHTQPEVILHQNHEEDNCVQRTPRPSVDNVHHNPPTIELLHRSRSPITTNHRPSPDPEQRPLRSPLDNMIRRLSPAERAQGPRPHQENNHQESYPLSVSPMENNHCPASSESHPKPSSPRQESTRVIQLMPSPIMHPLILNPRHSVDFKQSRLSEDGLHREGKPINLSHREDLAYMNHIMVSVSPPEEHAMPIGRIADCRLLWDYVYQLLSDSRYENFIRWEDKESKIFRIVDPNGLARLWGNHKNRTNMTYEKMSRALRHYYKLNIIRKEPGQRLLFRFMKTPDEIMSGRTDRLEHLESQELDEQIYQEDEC
# How it was run: as §1
sequence,measurement,setting,value
ATTGGT,binding signal,ETV1,"1.29 fold enrichment (6-mer frequency, TF over GST control)"
same,binding signal,ERF,"1.21 fold enrichment (6-mer frequency, TF over GST control)"
same,binding signal,ETV3L,"1.24 fold enrichment (6-mer frequency, TF over GST control)"
same,binding signal,ETS2,"1.34 fold enrichment (6-mer frequency, TF over GST control)"
same,binding signal,SPDEF,"1.26 fold enrichment (6-mer frequency, TF over GST control)"
same,binding signal,ETV7,"1.27 fold enrichment (6-mer frequency, TF over GST control)"
same,binding signal,ELF5,"1.19 fold enrichment (6-mer frequency, TF over GST control)"
same,binding signal,ETV3,"1.24 fold enrichment (6-mer frequency, TF over GST control)"
same,binding signal,ETV6,"1.13 fold enrichment (6-mer frequency, TF over GST control)"
